The values below come from PubChem BioAssay AID1963576 (National Center for Advancing Translational Sciences (NCATS), 2024).

About 60 (0.1%) of roughly 46,000 compounds were called active. Inconclusive results (about 3%) are left out. Calls come from the whole dose curve; as a rule, active = well fitted inhibition curve with a large enough effect; inconclusive = small, poorly fitted or top-dose-only effect; inactive = no such curve, though single readings can be large or run the other way. Shown is part of a subset that was picked to be rich in actives. A call without a number means that no potency is given here.
Potency is the fitted concentration of half-maximal effect.

A short description of the experiment: Primary qHTS assay for Inhibitors of ovarian cancer metastasis using an organotypic tumor microenvironment (TME) model.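 For potency: count of GFP cancer cells still attached after washing and fixation.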 Note: nearly all actives have a fitted effect of over 65% in size. As to conditions: SKOV3ip1-GFP adhesion/invasion on 3D omental model, fluorescence; series mostly up to 45.8 µM. The source says: PI: Ernst Lengyel MD., Ph.D. Department of Obstetrics and Gynecology, Section of Gynecologic Oncology University of Chicago Medicine, Chicago, Illinois. The tumor microenvironment (TME) is a key determinant of metastatic efficiency. We performed a quantitative high-throughput screen (qHTS) of diverse medicinal chemistry tractable scaffolds (44,420 compounds) and pharmacologically active small molecules (386 compounds) using a layered organotypic, robust assay representing the ovarian cancer metastatic TME. This 3D model contains primary human mesothelial cells, fibroblasts, and extracellular matrix, to which fluorescently labeled ovarian cancer cells are added. Initially, 100 compounds inhibiting ovarian cancer adhesion/invasion to the 3D model in a dose-dependent manner were identified. Of those, eight compounds were confirmed active in five high-grade serous ovarian cancer cell lines and were further validated in secondary in vitro and in vivo biological assays. […] Specifically, NCGC00117362 and PP-121 inhibited ovarian cancer adhesion, invasion, and proliferation, whereas milciclib inhibited ovarian cancer invasion and proliferation. […] To evaluate the clinical potential of NCGC00117362, structure - activity relationship studies were performed. […] The three compounds identified have promise as therapeutics for prevention and treatment of ovarian cancer metastasis.
PROTOCOL TABLE (as described by Inglese J, Shamu CE and Guy RK. 2007) SEQUENCE No. (e.g., 1, 2, 3, etc.); […] (e.g., Cells, Incubation, Reagent, etc.); VALUE; DESCRIPTION. 1; Cells; 4 uL; primary human omental fibroblast, black, clear bottom, low base, 1536-well Aurora assay plate. 2; Incubation; 48 hr; 37C. 3; Cells; 3 uL; 1,200 SKOV3ip1-GFP cells. 4; Compounds; 23nL; acoustic dispenser. 5; Incubation; 2 hr; room temperature. 6; Incubation; 16 hr; 37C. 7; Wash; 5 uL; 1x PBS. 8; Fixing; 5 uL; 4% paraformaldehyde (PFA). 9; Incubation; 15 min; room temperature 10; Wash, 5 uL; 1x PBS. 11; Detection; Fluorescence, excitation filter 488 nm, emission filter 509 nm. NOTES (numbers refer to Sequence numbers above) 1. For the 1,536-well format, 40 primary human omental fibroblasts and 400 mesothelial cells were seeded with 0.02 µg fibronectin and 0.02 µg collagen type I in 4 µL of growth media (2.3 mm2; Supplementary Fig. S1A). 2. Assay plates were incubated for 48 hours at 37 C. 3. After incubation, 1,200 SKOV3ip1-GFP were seeded in 3 µL of serum-free media (growth media minus FBS) on top of primary human omental cells. 4. Compounds or controls were added to each well immediately after the addition of the cancer cells. Compounds were screened in four doses (0.36-46 µmol/L), and the plates contained the positive control (Tomatine) in eight doses (0.035-75 µmol/L) and DMSO (equal volume controls) 5 - 6. The plates were incubated at room temperature for 2 hours and then at 37 degrees C for 16 hours. 7 - 10. Following incubation, the media were aspirated and each well washed with PBS (5 µL) and then fixed with 4% paraformaldehyde (PFA; 5 µL). After 15 minutes, the PFA solution was aspirated, PBS (5 µL) was added. 11. The number of GFP-labeled cells analyzed using a fluorescent cytometer TTP LabTech Acumen eX3 using 488 nm excitation filter and 509 nm emission filter. Data was normalized to the DMSO treated for negative and Tomatine treated wells for positive control. REFERENCES: Inglese J, Shamu CE and Guy RK, Reporting data from high throughput screening of small molecule libraries, Nature Chemical Biology, 2007, 3(8): 438-441. doi.org/10.1038/nchembio0807-438. Yasgar A, Shinn P, Jadhav A, Auld DS, Michael S, Zheng W, Austin CP, Inglese J and Simeonov A, Compound Management for Quantitative High-Throughput Screening. J. Assoc. Lab. Auto., 2008, 13: 79-89. doi: 10.1016/j.jala.2007.12.004.
For orientation: Quantitative high-throughput screening tests each substance at several concentrations.
As to `Cc1ccc(OC(=O)CSc2nnc(-c3cccs3)o2)cc1`, the Potency entry was “inactive”.

Take `COc1ccc2c(c1)CCc1c(C(=O)Nc3cc(C)ccc3O)noc1-2`: the Potency result is “inactive”.

As to `CC(C(C)N1CC(=O)NC(=O)C1)N1CC(=O)NC(=O)C1` (stereo unspecified), the Potency result was “inactive”.

Consider `Cc1ccc(C)c(Cn2c(C)c(CNCc3ccc(F)cc3)c(C(=O)O)c2C)c1`, for which the Potency entry is “inactive”. With `CC1=C(C(=O)OCc2ccc(C)cc2)C(c2ccccc2Cl)CC(=O)N1` (stereo unspecified), the Potency entry is “inactive”. As to `COc1cc(C(=O)N2CCC(c3ccncc3)CC2)cc(OC)c1OC`, the Potency result was “inactive”. Under `CCCCOc1ccc(CNC(=O)c2ccc3c(c2)N(C)C(=O)C2CCCCN32)cc1` (stereo unspecified) stands “inactive”. The value for `Cc1ccc(Cn2c(CNC(=O)Cc3cccc(C)c3)nc3cccnc32)cc1` was “inactive”. The value for `O=C(NCCc1ccccc1)c1ccc2c(c1)N(Cc1ccc(F)cc1)C(=O)c1ccccc1S2(=O)=O` was “inactive”. `COc1cccc(CNC(=O)CN2C(=O)CCc3cc(S(=O)(=O)N4CCOCC4)ccc32)c1`: the Potency result was “inactive”. For `Cc1ccc(CNC(=O)CCc2c(C)nn(-c3ccc(N4CCCC4)nn3)c2C)cc1`, the Potency result is “inactive”. In the case of `Cc1ccc2nc(N3CCN(c4cccc(Cl)c4)CC3)c3nnnn3c2c1`, the Potency entry is “inactive”.

Take `CO[C@H]1C[C@@H]2CC[C@@H](C)[C@@](O)(O2)C(=O)C(=O)N2CCCC[C@@H]2C(=O)O[C@H]([C@@H](C)C[C@@H]2CC[C@H](O)[C@H](OC)C2)CC(=O)[C@H](C)C=C(C)[C@@H](O)[C@@H](OC)C(=O)[C@H](C)C[C@H](C)C=CC=CC=C1C`: the Potency result was “inactive”.

For the compound `COc1ccc2oc(=O)c(-c3cn4c(n3)sc3cc(OC)ccc34)cc2c1`, the Potency result is “inactive”. Turning to `CCOC(=O)c1c(N)n(-c2cccc(C)c2C)c2nc3ccccc3nc12`, the Potency entry is “inactive”. With `Fc1ccc(-n2ncc3c(Nc4ccc(Oc5ccccc5)cc4)ncnc32)cc1`, the Potency result is “inactive”. The value for `Cc1nnc(SCC(=O)NCc2ccccc2Cl)c2nn(-c3ccccc3)c(C)c12` was “inactive”. Under `CC=CC[C@@H](C)C(=O)[C@H]1C(=O)N[C@@H](C(C)C)C(=O)N(C)CC(=O)N(C)[C@@H](CC(C)C)C(=O)N[C@@H](C(C)C)C(=O)N(C)[C@@H](CC(C)C)C(=O)N[C@@H](C)C(=O)N[C@H](C)C(=O)N(C)[C@@H](CC(C)C)C(=O)N(C)[C@@H](CC(C)C)C(=O)N(C)[C@@H](C(C)C)C(=O)N1C` stands “inactive”. For `CN(CC(=O)Nc1ccccc1F)S(=O)(=O)c1ccc2c(c1)c(=O)n(C)c(=O)n2C`, the Potency entry is “inactive”. Under `CC=CCC=CCCC(=O)[C@H]1O[C@@H]1C(N)=O` stands “inactive”; under `CCSc1ncc(Cl)c(C(=O)Nc2cc(C)ccc2C)n1`, “inactive”; under `Cc1ccc(CNS(=O)(=O)c2ccc(C(=O)N(C)C)s2)cc1`, “inactive”. Turning to `Cc1cccc(NC(=O)C2CCN(S(=O)(=O)c3c(C)noc3/C=C/c3ccco3)CC2)c1`, the Potency result was “inactive”. With `Cc1ccc(Nc2nc3ccccc3nc2-n2nc(C)cc2C)c(Cl)c1`, the Potency entry was “inactive”. The value for `CCc1ccc(S(=O)(=O)c2nnn3c2nc(N2CCN(CC)CC2)c2sccc23)cc1` was “inactive”. The value for `COc1cc2nc(SCC(=O)Nc3ccccc3F)n3nc(-c4ccccc4)nc3c2cc1OC` was “inactive”.

For `CCOc1ccc(NC(=O)c2c(NC(=O)Cc3ccccc3)sc3c2CCCCC3)cc1`, the Potency result was “inactive”.

For `COc1ccc(-c2cn3c(C)c(C(=O)Nc4cc(C)cc(C)c4)sc3n2)cc1`, the Potency was 8.91 µM (active). Under `Cc1ccc(-n2ncc3c(NCCCn4ccnc4)ncnc32)cc1Cl` stands “inactive”; under `COc1ccc(CCNC(=O)c2cnc3sc(N4CCCCCC4)nn3c2=O)cc1OC`, “inactive”. For the compound `O=C(CN1c2ccccc2S(=O)(=O)c2ccccc21)Nc1cccc(C(F)(F)F)c1`, the Potency entry is “inactive”. Under `CCCCCn1c(=O)[nH]c2cc(C(=O)Nc3cc(C)cc(C)c3)ccc2c1=O` stands “inactive”; under `COc1cc2ccccc2cc1C(=O)Nc1cccc(-c2nc3ccccc3o2)c1`, “inactive”; under `COc1ccc(NC(=O)COCc2cc(-c3ccco3)on2)cc1`, “inactive”.

For the compound `O=C(Cn1nc(Cc2cccnc2)c2ccccc2c1=O)N1CCN(c2ccccc2F)CC1`, the Potency entry was “inactive”.

Take `CCC(C(=O)Nc1cc(OC)ccc1OC)n1c(=O)c(C(F)(F)F)nc2ccccc21` (stereo unspecified): the Potency entry was “inactive”. Regarding `O=C(CCc1ccccc1)NCc1ccc2c(c1)CCN2C(=O)c1ccccc1`, the Potency result is “inactive”.

`CCc1nc2nc(C)cc(Nc3ccc(F)c(Cl)c3)n2n1`: the Potency entry is “inactive”.

As to `CCOC(=O)c1ccccc1NC(=O)c1sc2nc(-c3ccc(F)cc3)cn2c1C`, the Potency entry is “inactive”.

For `Cc1nn(-c2ccc(N3CCCCC3)nn2)c(C)c1CCC(=O)NCc1ccc(F)cc1`, the Potency entry is “inactive”. Under `COc1ccc(NC(=O)c2cnc(Nc3ccc(C)c(Cl)c3)c3ccccc23)cc1OC` stands “inactive”; under `COc1ccc(CNC(=O)CSc2nc3ccccc3nc2Cc2ccccc2)cc1`, “inactive”; under `CCOC(=O)CN1C(C(=O)c2ccccc2)=C(OC(=O)C(C)(C)C)c2ccccc2S1(=O)=O`, “inactive”. On to `Cn1c(=O)c2c(n3c4ccccc4nc13)NC(=O)CC2c1cccc(Cl)c1` (stereo unspecified), for which the Potency result is “inactive”. Under `Cc1ccc(/C=C(\C#N)C(=O)Nc2cc(C)ccc2C)cc1` stands “inactive”. Under `C[C@]12CCC3=C4CCC(=O)C=C4CC[C@@H]3[C@H]1CC[C@@]2(O)CC#N` stands “inactive”.
